In the library only some 3.7% were active in any assay of this set; here they are far more common.
BJeLR viability – MLPCN primary cell-based screen for lethality selective to Ras in HRASV12 cells; BJeLR (HRASV12) viability, CellTiter-Glo ATP luminescence, 48 h; inhibition, % (concentration not given with the values); 300,000 compounds, 0.17% hits; AID 1554, 2009; in the data active = inhibition above about 50%; inconclusive = no clear call, values can overlap the other calls
BoNT-A LC inh2 – BoNT/A light chain protease inhibitors, primary screen, biochemical, flow cytometry, MLPCN library; Botulinum neurotoxin type A light chain protease (Clostridium botulinum A str. ATCC 3502); multiplex microsphere protease substrate cleavage; inhibition, % at 10 µM; 360,000 compounds, 0.17% hits; also: plate controls were buffer without enzyme for full effect and enzyme alone for no effect
Anthrax LF prot – Bacillus anthracis LF protease inhibitors, primary screen, biochemical, multiplex microsphere, MLPCN library; inhibition, % at 10 µM; AID 588501, 2011; Lethal factor (Bacillus anthracis), P15917; multiplex microsphere protease cleavage assay; 360,000 compounds, 0.12% hits; also: plate controls were buffer without enzyme for full effect and enzyme alone for no effect
BoNT F protease – BoNT/F light chain protease inhibitors, primary screen, biochemical, flow cytometry, MLPCN library; Botulinum neurotoxin type F light chain protease (Clostridium botulinum); Multiplex microsphere protease cleavage assay; inhibition, % at 10 µM; 360,000 compounds, 0.22% hits; in the data active = inhibition above about 35%, passing the limit was not always enough; inconclusive = no clear call, values can overlap the other calls; also: plate controls were buffer without enzyme for full effect and enzyme alone for no effect
Vc quorum ag – inducers of Vibrio cholerae quorum light production without autoinducers, primary screen, BH1578 luxS cqsA deficient, single point; V. cholerae BH1578 lux reporter, luminescence, 6 h; activation, % at 18.7 µM; 350,000 compounds, 0.16% hits; AID 588436, 2011; in the data active = activation mostly above about 9.7%, no sharp cut-off; inconclusive = no clear call, values can overlap the other calls; inactive = mostly below about 3.7%
Autofluor counter – compound fluorescence in toxin protease inhibitor counterscreen; 360,000 compounds, 3.1% hits; compound autofluorescence counterscreen, microsphere flow cytometry; stronger effect = higher value; fluorescence intensity (test concentration not listed); AID 624483; in the data active = fluorescence intensity above about 16000; inconclusive = no clear call, values can overlap the other calls
* hit, by the source's call; i = inactive; ? = inconclusive; / = no result given. Rule as the data show it, unless noted: active = inhibition above about 30%; inconclusive = no clear call, values can overlap the other calls; inactive = below that.

SMILES	BJeLR viability	BoNT-A LC inh2	Anthrax LF prot	BoNT F protease	Vc quorum ag	Autofluor counter
CSc1ccc(/C=N/n2c(C)nnc2C)cc1	6.1	-0.1	-2.1	0.8	-0.4	2027
CCn1c(SCC(=O)NCc2ccco2)nnc1-c1cccs1	/	?	-6.7	5.8	-2.7	19582*
COc1ccc(C2C(C(=O)Nc3ccccc3)=C(C)N=C3SCC(=O)N32)cc1 (stereo not drawn)	5.9	1.1	1.9	-2.5	/	2852
CC[n+]1c(/C=C/N(C)c2ccccc2)oc2ccc(Cl)cc21	6.7	2.4	2.3	17.3	-0.2	9688
COc1ccc(OC(=O)CN2C(=O)C3C4CCC(C4)C3C2=O)cc1 (stereo not drawn)	-27.4	0.6	1.6	-6.2	-0.5	2054
COc1ccc(NC(=O)c2cc(C3CCCCN3C(=O)c3ccccc3)on2)c(C)c1 (stereo not drawn)	/	-0.3	-0.9	-1.8	0.1	3310
CCCCCCC1CC(C)(/C(C)=N/NC(N)=O)OC1=O (stereo not drawn)	-2.0	5.3	2.1	6.4	0.6	18949*
Cc1ccc(C(=O)Nc2ccc(CC(=O)O)cc2)o1	-3.2	4.1	-12.1	6.8	i	18362*
O=C(Cc1csc(Nc2nc(=S)[nH]c3ccccc23)n1)NCc1ccc(Cl)cc1	-0.7	-1.0	-0.5	-1.2	i	23044*
Cc1ccc(NC(C)c2cc(Cl)ccc2O)cc1 (stereo not drawn)	0.9	?	-3.5	-0.8	i	21916*
Nc1nc(-c2cccnc2)nn1C(=O)COc1ccccc1	-3.8	-2.5	-2.4	-6.2	i	24503*
COc1ccccc1-c1nnc(SCc2nc3ccccc3[nH]2)n1C	-7.4	2.0	1.5	1.8	-5.9	11093
CC(C)(C)NC(=O)C1c2ccccc2OCC(=O)N1Cc1ccc2c(c1)OCO2 (stereo not drawn)	/	-0.6	-11.8	-9.5	/	5749
Cc1cc2nc(C)n(CCCN)c2cc1C	6.1	2.4	2.9	7.2	-0.1	22118*
COc1ccccc1-c1csc(C(O)c2ccc(F)cc2)n1 (stereo not drawn)	/	-0.3	-2.4	1.8	-0.5	3885
CCCCC(=O)OCc1cn(-c2ccc(Cl)cc2)nn1	11.8	1.1	-0.8	-0.3	i	22405*
CN(C)Cc1cn(CCC(=O)O)c2ccccc12	-3.3	-1.2	1.1	-5.6	i	24504*
CCc1nc2c(OCC(N)=O)cccn2c1N(C)C(=O)C(C)C	/	-0.5	-8.9	-5.6	-3.0	3860
COCc1cccc(-c2csc(C(C)(O)c3ccccc3)n2)c1 (stereo not drawn)	/	-0.2	-10.2	-1.9	-0.6	2909
O=C(CSCc1ccc(Cl)cc1)N/N=C/c1ccc(OCC(=O)Nc2ccccc2)cc1	-3.3	-0.6	4.4	-12.1	i	3192
O=C(CSc1ncn[nH]1)Nc1c(F)cc(F)cc1Br	-1.8	?	-1.3	-2.3	-0.9	23998*
Cc1ccc(S(=O)(=O)N(C)C[C@@H]2OCc3cn(nn3)CCCC(=O)N([C@H](C)CO)C[C@H]2C)cc1	/	-1.1	-3.6	-8.8	/	4527
CC(=O)Nc1ccc(CN(C)c2c(C)nc3ccc(C(=O)N(C)Cc4ccco4)cn23)cc1	/	-0.4	-4.9	-6.0	-0.2	3729
O=P(OC1CCCCC1)(OC1CCCCC1)C(O)c1c(Cl)cccc1Cl (stereo not drawn)	-1.0	-2.2	0.5	-4.8	3.8	17127*
N#C/C(=C\c1c(Cl)cccc1Cl)c1nc2ccccc2o1	-2.1	7.5	7.6	49.1*	-0.2	6198
N#Cc1ccc(-c2csc(NNC(=O)c3ccccc3)n2)cc1	-6.1	-0.2	4.0	-6.1	3.6	2845
O=C(CC1SC2=NCCN2C1=O)Nc1ccc(Br)cc1 (stereo not drawn)	-1.9	-4.3	0.3	-2.3	-1.4	21829*
Cc1ccccc1-c1nc(CS(=O)CC(=O)NCCN2CCN(Cc3ccccc3)CC2)c(C)o1 (stereo not drawn)	1.9	?	-4.5	0.3	i	21943*
CCn1c2ccccc2c2cc(NC(=O)c3cccc(OC)c3)ccc21	-3.8	3.6	2.8	-0.3	i	22832*
